This is a sample that favours compounds with a hit; in the whole collection about 7.4% have one here.
Rab9 prom act: Rab9 promoter activation; Huh7 Rab9 promoter-luciferase reporter, luminescence, 24 h; Potency, µM (doses to about 9.22 µM), usual class: activators; 320,000 compounds, 2.8% hits; AID 485297; further: nearly all actives have a fitted effect of over 60% in size
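Promoter activation is measured as luciferase luminescence in Huh7 cells stably transfected with a Rab9 promoter–luciferase construct, following 24 h compound exposure at 37 °C and 10 min reagent incubation at ambient temperature.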
ELG1 genotox: induces genotoxicity in HEK293T cells with luciferase-tagged ELG1; Potency, µM (doses to about 46 µM), hits mostly activators; HEK293T ELG1-luciferase reporter, luminescence, 16 h; 330,000 compounds, 1.3% hits; further: nearly all actives have a fitted effect of over 60% in size
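Genotoxicity was scored as increased ELG1-luciferase reporter signal, measured by ONE-Glo luminescence (30 min, room temperature). Compound or vehicle exposure of the HEK293T reporter cells lasted 16 hr at 37°C.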
SMN2 splice enh: SMN2 splice variant enhancement. HEK293 SMN2-luciferase splicing reporter, luminescence, 30-36 h. Potency, µM (doses to about 46.1 µM), most hits filed as activators. 210,000 compounds, 2.8% hits. AID 1458; further: nearly all actives have a fitted effect of over 55% in size
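qHTS luciferase splicing reporter: luminescence rises when SMN2 exon 7 is included in transfected HEK293 cells. Compound exposure lasted 30-36 h at 37C, with 4.5 mM final sodium butyrate as control, followed by a ONE-Glo read.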
FLuc counter: counter-screen for miR-21 project: firefly luciferase inhibitors or activators; 360,000 compounds, 6.9% hits; P08659; AID 588342; Potency, µM (series often up to 57.5 µM), most hits filed as inhibitors; purified FLuc, Km substrates, luminescence inhibition; further: nearly all actives have a fitted effect of over 55% in size
Target sequence (P08659 whole entry, looked up): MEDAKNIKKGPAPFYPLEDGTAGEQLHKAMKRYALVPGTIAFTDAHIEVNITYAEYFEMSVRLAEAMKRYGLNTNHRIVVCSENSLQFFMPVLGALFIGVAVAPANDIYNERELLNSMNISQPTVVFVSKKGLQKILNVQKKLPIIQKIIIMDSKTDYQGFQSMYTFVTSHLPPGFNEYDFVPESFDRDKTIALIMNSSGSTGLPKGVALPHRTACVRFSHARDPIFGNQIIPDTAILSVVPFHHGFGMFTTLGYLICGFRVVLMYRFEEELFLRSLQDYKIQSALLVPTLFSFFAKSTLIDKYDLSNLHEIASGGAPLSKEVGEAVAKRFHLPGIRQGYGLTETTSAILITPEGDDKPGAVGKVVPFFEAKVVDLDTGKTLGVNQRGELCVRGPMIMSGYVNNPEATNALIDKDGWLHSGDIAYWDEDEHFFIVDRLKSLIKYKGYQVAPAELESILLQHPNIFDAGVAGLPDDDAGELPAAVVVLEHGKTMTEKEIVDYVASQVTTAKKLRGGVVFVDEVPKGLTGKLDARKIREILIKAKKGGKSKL
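Biochemical qHTS of compounds, final roughly 60 µM downward over six points, against 10 nM purified firefly luciferase using Km concentrations of substrates (10 uM D-luciferin, 10 uM ATP) in Tris acetate pH 7.5 buffer; luminescence output.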
NPC1 prom act: NPC1 promoter activation. Huh7 NPC1 promoter luciferase reporter, 24 h. Potency, µM (top dose mostly 9.22 µM), hits mostly activators. 320,000 compounds, 2.4% hits. AID 485313; further: nearly all actives have a fitted effect of over 60% in size
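In 1536-well qHTS, Huh7 cells harboring an NPC1 promoter–luciferase construct received compound for 24 h; activation was quantified by luminescence following luciferase reagent addition.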
Hits are given with their value; [ ] = remark or other dose. The call rests on the fitted dose curve; in most records, active means well fitted curve in the direction sought with a large enough effect; inconclusive means small, poorly fitted or top-dose-only effect, or another doubt; inactive means no such curve, though single readings can be large; an effect the other way counts as inactive or inconclusive.

Results for CC(C)CC(=O)C[C@H](O)C(Cl)(Cl)Cl ?
SMN2 splice enh: inactive[9.22 µM]

What do the screens show for `C(CCOCC1CO1)COCC1CO1` (stereo not given)?
SMN2 splice enh: inactive

Results for O=C(/C=C/c1c[nH]c2ccccc12)c1c(O)n(CCc2ccccc2)c(=O)[nH]c1=O ?
Rab9 prom act: inactive; ELG1 genotox: inactive; FLuc counter: 13µM; NPC1 prom act: inactive

What do the screens show for `Cc1cc(C)cc(N2C(=O)NC(=O)/C(=C\C=C\c3ccco3)C2=O)c1`?
Rab9 prom act: inactive; ELG1 genotox: inactive; SMN2 splice enh: inactive; FLuc counter: inconclusive; NPC1 prom act: inactive

How did O=C(Oc1ccc(S(=O)(=O)F)cc1F)c1ccccc1Cl do in these assays?
SMN2 splice enh: inactive[9.22 µM]

How did Cc1ccc(N)c(N)c1 do in these assays?
Rab9 prom act: inactive; ELG1 genotox: inconclusive; SMN2 splice enh: 3.5µM; FLuc counter: 5.4µM; NPC1 prom act: inactive

How did O=C1C=CC[C@@H]2[C@H]3CCCN4CCC[C@@H](CN12)[C@@H]34 do in these assays?
SMN2 splice enh: inactive

Results for COc1cc2cc(c1Cl)N(C)C(=O)C[C@H](OC(=O)C(C)C)[C@]1(C)O[C@@H]1[C@@H](C)[C@H]1C[C@](O)(NC(=O)O1)[C@@H](OC)/C=C\C=C(\C)C2 ?
SMN2 splice enh: inactive[9.22 µM]

How did CC(N)(COP(=O)(O)Oc1ccccc1)C(=O)O (stereo not given) do in these assays?
SMN2 splice enh: inactive

Results for O=C(c1ccco1)c1cn(Cc2ccc(Cl)cc2)c2ccccc12 ?
Rab9 prom act: inactive; ELG1 genotox: inactive; SMN2 splice enh: inactive; FLuc counter: inconclusive; NPC1 prom act: inactive

How did O=C(CSCc1ccccc1)Nc1ccc2c(c1)OCO2 do in these assays?
Rab9 prom act: 3.2µM; ELG1 genotox: inconclusive; SMN2 splice enh: inactive; FLuc counter: 15µM; NPC1 prom act: inconclusive

Results for CCN(CCO)c1ccc(N=Cc2c(O)n(C)c(=S)[nH]c2=O)cc1 ?
Rab9 prom act: inconclusive; ELG1 genotox: inactive; FLuc counter: 1.7µM; NPC1 prom act: inconclusive

Results for COC(=O)C(O)(c1ccc(NC(=O)Oc2ccccc2)cc1)C(F)(F)F (stereo not given) ?
Rab9 prom act: inactive; ELG1 genotox: inactive; SMN2 splice enh: inactive; FLuc counter: 15µM; NPC1 prom act: inactive

How did CC(C)(C)C(=O)CP(=O)(O)O do in these assays?
SMN2 splice enh: inactive[9.22 µM]

Results for Cc1noc(C(=O)Nc2sc3c(c2C#N)CCC3)c1Cl ?
Rab9 prom act: inactive; ELG1 genotox: inactive; SMN2 splice enh: inactive; FLuc counter: 15µM; NPC1 prom act: inactive

Results for CCC1(CCSC(=N)N)C(=O)NC(=O)NC1=O ?
SMN2 splice enh: inactive[9.22 µM]

Results for COc1ccc(CCNc2nc3c(c(=O)n(C)c(=O)n3C)n2Cc2ccc(F)cc2)cc1OC ?
SMN2 splice enh: inactive; FLuc counter: inactive

What do the screens show for `COc1cccc(-n2nc(C(=O)N3CCC4(CC3)OCCO4)c3ccccc3c2=O)c1`?
Rab9 prom act: inactive; ELG1 genotox: inactive; SMN2 splice enh: inactive; FLuc counter: inactive; NPC1 prom act: inactive

What do the screens show for `C=C(C)C1Cc2c(ccc3c2OC2COc4cc(OC)c(OC)cc4C2C3=O)O1` (stereo not given)?
SMN2 splice enh: inactive

Results for Cc1ccc(Sc2ccc(C=C3C(=O)N(C)C(=O)N(C)C3=O)o2)cc1 ?
Rab9 prom act: inactive; ELG1 genotox: inactive; SMN2 splice enh: inactive; FLuc counter: 15.1µM; NPC1 prom act: inactive

Results for O=[As](O)(O)c1ccc(Cc2ccc([As](=O)(O)O)cc2)cc1 ?
SMN2 splice enh: inactive[9.22 µM]

Results for O=C(Oc1ccc2cc(Br)ccc2c1)N1CCCCCC1 ?
Rab9 prom act: 4µM; ELG1 genotox: 23µM; SMN2 splice enh: inconclusive; FLuc counter: 6.7µM; NPC1 prom act: inconclusive

Results for O=c1oc2ccccc2c(O)c1C(c1ccc([N+](=O)[O-])cc1)c1c(O)c2ccccc2oc1=O ?
Rab9 prom act: inactive; ELG1 genotox: inactive; SMN2 splice enh: inactive; FLuc counter: 19µM; NPC1 prom act: inactive

What do the screens show for `Cc1ccccc1-n1c(C)cc(/C=C2/C(=O)NC(=O)N(Cc3ccco3)C2=O)c1C`?
Rab9 prom act: inactive; ELG1 genotox: inactive; SMN2 splice enh: inactive; FLuc counter: 19µM; NPC1 prom act: inactive

How did O=C(Nc1ccc2c(c1)OCCO2)c1cccn(Cc2cccc(F)c2)c1=O do in these assays?
FLuc counter: 21µM

What do the screens show for `CN(C)c1ccccc1`?
SMN2 splice enh: inactive

What do the screens show for `O=C1NC(=O)N(Cc2ccc(F)cc2)C(=O)/C1=C/c1cccs1`?
Rab9 prom act: inactive; ELG1 genotox: inconclusive; SMN2 splice enh: inactive; FLuc counter: inconclusive; NPC1 prom act: inactive

How did CN1CC=C(/C=C/c2ccc(-c3ccccc3)cc2)CC1 do in these assays?
Rab9 prom act: inconclusive; ELG1 genotox: inconclusive; FLuc counter: 4.3µM; NPC1 prom act: 3.2µM

How did CNC(=O)Oc1ccc2c(c1)C(=O)c1ccccc1CO2 do in these assays?
Rab9 prom act: inactive; ELG1 genotox: inactive; SMN2 splice enh: inactive; FLuc counter: 10.7µM; NPC1 prom act: inactive

What do the screens show for `Cc1cc(/C=C2\C(=O)NC(=O)N(C)C2=O)c(C)n1-c1ccc2c(c1)OCO2`?
Rab9 prom act: inactive; ELG1 genotox: inactive; SMN2 splice enh: inactive; FLuc counter: 1.3µM; NPC1 prom act: inactive

How did Cc1cc(/C=C2\C(=O)NC(=O)N(Cc3ccco3)C2=O)c(C)n1-c1ccc(O)cc1 do in these assays?
Rab9 prom act: inactive; ELG1 genotox: inactive; FLuc counter: 15µM; NPC1 prom act: inactive

What do the screens show for `CCN(CC)C(=O)c1ccc(NC(=O)c2c(C)noc2C)cc1`?
Rab9 prom act: inactive; ELG1 genotox: inactive; FLuc counter: inactive; NPC1 prom act: inactive

How did O=C(O)c1cccc([As]=[As]c2cccc(C(=O)O)c2)c1 (stereo not given) do in these assays?
SMN2 splice enh: inactive[9.22 µM]

Results for CS(=O)(=O)O[C@H]1CN2CCC1CC2 ?
SMN2 splice enh: inactive[9.22 µM]

Results for NC(N)=NCCN=C(N)N ?
SMN2 splice enh: inactive[9.22 µM]

Results for CCCCCCOc1ccc(CN2CCN(C)CC2)cc1 ?
Rab9 prom act: inconclusive; ELG1 genotox: 5.8µM; SMN2 splice enh: inactive; FLuc counter: 6.7µM; NPC1 prom act: inconclusive

How did CCN(CC)C(=O)c1ccc(NC(=O)Nc2ccccc2F)cc1 do in these assays?
Rab9 prom act: inconclusive; ELG1 genotox: inconclusive; SMN2 splice enh: 2.8µM; FLuc counter: 1.5µM; NPC1 prom act: 0.32µM

What do the screens show for `CNC(=O)Oc1cccc(-c2cn3cc(OC(=O)NC)ccc3n2)c1`?
Rab9 prom act: inconclusive; ELG1 genotox: 20.6µM; SMN2 splice enh: 12.6µM; FLuc counter: 3.79µM; NPC1 prom act: 3.55µM

Results for COc1ccc(N=Cc2c(O)n(Cc3ccccc3)c(=S)[nH]c2=O)c(OC)c1 ?
Rab9 prom act: inconclusive; ELG1 genotox: inconclusive; FLuc counter: 1.2µM; NPC1 prom act: inconclusive

How did COc1ccc(Cl)cc1N=Cc1c(O)n(C)c(=O)n(C)c1=O do in these assays?
Rab9 prom act: inactive; ELG1 genotox: inactive; FLuc counter: inactive; NPC1 prom act: inactive

Results for O=C(O)CCn1cc(C=C2C(=O)NC(=O)NC2=O)c(-c2ccc(Br)cc2)n1 ?
Rab9 prom act: inactive; ELG1 genotox: inactive; SMN2 splice enh: inactive; FLuc counter: inactive; NPC1 prom act: inactive

Compound activity as filed in PubChem.
